From PubChem BioAssay
Shown are actives, neighbours in structure and some others; about 4.1% of the full set was active somewhere.
hcDAF12 agonist = H. contortus DAF-12 activation, primary screen. HEK293 hcDAF-12 lit1-tk-luc reporter, luminescence; 0% DMSO, 100% Δ7-dafachronic acid. 1.4% of 370,000 active. activation, % at 6.8 µM;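 active means activation above the mean of all tested compounds plus 3 SD, cut at about 5.5% in these data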;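 further: 100% = response to 3 µM Δ7-dafachronic acid high control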
hgDAF12 agonist = agonists of H. glycines DAF-12 nuclear receptor; HEK293 GAL4-hgDAF12 UAS-luciferase reporter, agonist luminescence; normalized to butyrate control; activation, % at 6.8 µM; 1.8% of 370,000 active; AID 687014;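 active means activation above a cutoff set at the mean of all screened compounds plus 3 SD, cut at about 10% in these data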;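 further: 0% = DMSO wells and 100% = sodium butyrate wells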
DAX1 inh-1 = inhibits human nuclear receptor DAX1. P51843. HEK293 Gal4-DAX1 luciferase reporter, luminescence. inhibition, % at 6.75 µM. 0.99% of 340,000 active. AID 504766;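 active means inhibition above the mean over all tested compounds plus 3 SD, cut at about 4.2% in these data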;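 further: 0% = DAX1-transfected cells with DMSO and 100% = empty-vector control cells with DMSO; inhibition shows as a rise in luminescence from relieved DAX1 repression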
Target sequence (P51843 207-470 limits assumed): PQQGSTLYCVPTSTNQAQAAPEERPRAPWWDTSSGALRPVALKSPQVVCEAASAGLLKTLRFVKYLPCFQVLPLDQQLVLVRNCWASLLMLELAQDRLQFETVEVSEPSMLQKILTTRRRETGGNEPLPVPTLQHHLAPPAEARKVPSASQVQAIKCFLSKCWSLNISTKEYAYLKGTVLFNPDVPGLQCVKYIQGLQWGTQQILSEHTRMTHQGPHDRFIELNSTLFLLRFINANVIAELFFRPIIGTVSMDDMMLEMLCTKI
DAX1 inh-2 = DAX1 (NR0B1) inhibition, primary screen; inhibition, % at 6.8 µM; AID 652010; 1.1% of 370,000 active; HEK293T StAR-luciferase reporter, SF-1/DAX-1 repression relief;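 active means inhibition above the mean over all tested compounds plus 3 SD, cut at about 3.6% in these data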;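 further: 0% = DAX-1 cells with DMSO and 100% = cells lacking DAX-1 with DMSO; higher inhibition means more luminescence from relief of DAX-1 repression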
ssDAF-12 act = activates DAF-12 receptor from parasite S. stercoralis; AID 652126; 1% of 370,000 active; HEK293 ssDAF-12/GRIP1 lit1-tk-luc reporter, luminescence; % of 3 µM dafachronic acid response; activation, % at 6.8 µM;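 active means activation above the mean over all tested compounds plus 3 SD, cut at about 0.9% in these data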;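 further: 0% = DMSO-only wells and 100% = 3 µM delta7-dafachronic acid wells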
DAX1 conf = confirmation of human DAX1 (NR0B1) inhibitors. shares compounds with DAX1 inh-2. HEK293T StAR-promoter luciferase reporter, SF-1/DAX-1 repression. inhibition, % at 6.8 µM. 87% of 2,400 active;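 active means inhibition above the average of every tested compound plus 3 SD, cut at about 3.8% in these data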;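 further: 0% = DAX-1 cells with DMSO and 100% = no DAX-1 control cells with DMSO; active compounds raise luminescence by relieving repression of the StAR reporter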
Target sequence (P51843 whole entry, looked up): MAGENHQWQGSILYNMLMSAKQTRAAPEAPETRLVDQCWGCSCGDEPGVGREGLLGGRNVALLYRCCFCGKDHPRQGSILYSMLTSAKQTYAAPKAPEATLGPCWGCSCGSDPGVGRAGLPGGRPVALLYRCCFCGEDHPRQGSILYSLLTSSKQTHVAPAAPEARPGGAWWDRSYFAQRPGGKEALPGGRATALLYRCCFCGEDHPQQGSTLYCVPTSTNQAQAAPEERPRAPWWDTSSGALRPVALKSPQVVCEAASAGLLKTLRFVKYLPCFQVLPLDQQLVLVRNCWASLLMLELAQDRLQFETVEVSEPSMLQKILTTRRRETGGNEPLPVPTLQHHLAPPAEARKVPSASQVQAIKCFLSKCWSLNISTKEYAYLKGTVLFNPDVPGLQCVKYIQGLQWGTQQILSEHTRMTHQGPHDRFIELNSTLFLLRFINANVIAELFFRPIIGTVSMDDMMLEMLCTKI
SF1 AF2mut Luc = counter-screen for DAX1 inhibitors: nonselective inhibitors with SF-1 AF2 mutant; shares compounds with DAX1 inh-2; HEK293 StAR-luciferase, luminescence; inhibition, % at 6.8 µM; 78% of 2,400 active; AID 652136;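 active means inhibition above the mean of all tested compounds plus 3 SD, cut at about 3% in these data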;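 further: 0% = DAX-1 transfected cells with DMSO and 100% = cells without DAX-1 with DMSO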
LXRb hcDAF ctr = counter-screen for hcDAF-12 agonists: agonists of human LXR-beta; AID 743027; 3,400 tested, under 10 active; shares compounds with hcDAF12 agonist; activation, % at 6.8 µM; HEK293 Gal4-LXR tk-luc reporter, luminescence, 24 h; normalized: DMSO 0%, positive control 100%;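 active means mean percent activation of the reporter above a cutoff set as the average over tested compounds plus their standard deviation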
hcDAF12 ag = confirmation of H. contortus DAF-12 agonists; shares compounds with hcDAF12 agonist; HEK293 hcDAF-12 lit1-tk-luc reporter, luminescence; % of Δ7-dafachronic acid response; activation, % at 6.8 µM; 61% of 3,400 active; AID 743032;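 active means mean activation across triplicate tests above the threshold derived from the earlier primary screen, cut at about 5.5% in these data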;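 further: 0% = DMSO only wells and 100% = 3 µM Δ7-dafachronic acid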
* hit, by the source's call; . = no result shown.

SMILES | hcDAF12 agonist | hgDAF12 agonist | DAX1 inh-1 | DAX1 inh-2 | ssDAF-12 act | DAX1 conf | SF1 AF2mut Luc | LXRb hcDAF ctr | hcDAF12 ag
CON(C)C(=O)C(C)(C)CC#CCN(CC#Cc1ccccc1)S(=O)(=O)c1ccc(C)cc1 | -0.5 | -0.4 | . | -0.1 | -1.1 | . | . | . | .
O=C([C@@H]1C[C@H]1c1ccccc1)N1CC[C@H]2[C@H](CCCN2Cc2cc(F)cc(F)c2)C1 | -2.3 | -0.7 | . | -0.8 | -1.6 | . | . | . | .
COc1ccccc1-c1cnc(C(O)c2ccc(Cl)cc2C)[nH]1 (stereo unspecified) | -0.9 | -2.1 | . | -1.3 | -1.2 | . | . | . | .
Cc1cccnc1NC(=O)Nc1ccccc1 | 1.9 | 4.8 | 3.6 | 1.1 | -0.5 | . | . | . | .
O=C(/C=C\Nc1cccc(F)c1)c1ccc2c(c1)OCO2 | 9.0* | 11.8* | -2.7 | 4.7* | 0.2 | 6.8* | -0.5 | 1.1 | 7.2*
CN(CC1CCCN(CCc2ccccc2F)C1)C(=O)c1ccoc1 (stereo unspecified) | 1.2 | 1.2 | -0.7 | 0.8 | -1.2 | . | . | . | .
CC1(C)CC(=O)c2cc(OCC(=O)O)ccc2O1 | -0.4 | 0.3 | -0.1 | -0.4 | -2.1 | . | . | . | .
COc1ccc(C(=O)Nc2nnc(-c3ccco3)s2)cc1 | 7.7* | 9.1 | -2.1 | 6.9* | 1.1* | 9.0* | 0.9 | 1.2 | 7.2*
Cc1cccc(-c2nnc(-c3cccc4ccccc34)o2)c1 | 7.0* | 11.1* | 6.4* | 5.4* | 1.2* | 10.0* | 8.5* | 1.6 | 8.7*
Cc1ccsc1/C=N/Nc1cccc(C(=O)O)c1 | 10.1* | 16.9* | -8.1 | 10.8* | 0.6 | 19.4* | 11.3* | 2.2 | 19.5*
COc1ccc(C(=O)N=c2sc3ccccc3n2C)cc1 | 13.0* | 16.3* | 4.7* | 5.8* | 2.8* | 10.5* | 7.0* | 1.5 | 19.0*
C/C(=N\NC(=O)c1ccccc1[N+](=O)[O-])c1ccc(Br)s1 | -1.3 | 1.0 | -0.4 | 0.1 | -1.2 | . | . | . | .
Clc1nccc(NCc2ccccc2)n1 | -2.8 | 2.3 | 1.8 | 0.1 | -1.9 | . | . | . | .
Cc1ccc(-c2noc(-c3ccccc3Br)n2)cc1 | 16.1* | 14.1* | 4.2* | 5.5* | 2.9* | 16.1* | 7.8* | 1.9 | 21.0*
COc1cccc(OC)c1C(=O)N1CCNCC1 | -1.8 | -1.6 | 1.2 | 0.1 | -0.4 | . | . | . | .
CC(=O)c1c(C)[nH]c(C(=O)Nc2cccc(C)n2)c1C | 6.9* | 11.7* | 0.3 | 11.6* | 0.4 | 10.7* | 4.7* | 1.1 | 2.5
Cc1ccc2oc(C(=O)NCCC3CCCCO3)c(C)c2c1 (stereo unspecified) | 8.5* | 12.8* | 0.7 | 10.2* | -0.3 | 7.5* | 4.2* | 1.6 | 14.2*
Cc1cccc(OCC(=O)Nc2ccc3c(c2)nc(CCN2CCN(c4ccccn4)CC2)n3C)c1 | -6.3 | -9.9 | -2.3 | -1.8 | -2.1 | . | . | . | .
COc1ccc2oc(C(=O)NCC3CCCO3)c(C)c2c1 (stereo unspecified) | 11.8* | 6.4 | 1.3 | 6.5* | 0.6 | 5.1* | 2.2 | 0.6 | 6.5*
CC(=O)c1cc(-c2cc3ccccc3o2)c(=O)n2c1CCC2 | 1.6 | -0.7 | . | 0.0 | -1.5 | . | . | . | .
O=C(Nc1ccc(F)cc1F)C1CCCN1S(=O)(=O)c1cccnc1 (stereo unspecified) | -1.4 | -2.9 | . | -0.9 | -1.4 | . | . | . | .
Cc1ccc(/C=N/Nc2cccc(C(=O)O)c2)s1 | 11.8* | 26.6* | -3.9 | 8.3* | 2.5* | 17.0* | 8.5* | 2.0 | 13.8*
Cc1cccc(OCC(C)CN2CCC(C(O)(c3ccccc3)c3ccccc3)CC2)c1 (stereo unspecified) | 0.0 | -0.7 | . | -1.0 | -2.2 | . | . | . | .
Cc1ccccc1N=CC1=C(O)c2ccccc2C1=O | 15.1* | 11.2* | -2.5 | 5.5* | 2.1* | 5.8* | -1.3 | 0.9 | 8.3*
CCn1c(SCc2nc3ccccc3s2)nnc1-c1ccccc1 | 5.0 | 6.5 | -0.2 | 0.4 | 0.8 | . | . | . | .
SMILES | hcDAF12 agonist | hgDAF12 agonist | DAX1 inh-1 | DAX1 inh-2 | ssDAF-12 act | DAX1 conf | SF1 AF2mut Luc | LXRb hcDAF ctr | hcDAF12 ag
CCOc1ccc(N/C=C/C(=O)c2ccccc2)c([N+](=O)[O-])c1 | 11.1* | 9.3 | -1.6 | 7.5* | 0.2 | 1.3 | -2.4 | 1.0 | 4.1
CC(=O)Nc1cc(-c2ccncc2)cn2c(-c3ccccc3)cnc12 | -1.3 | -1.8 | . | -0.8 | -1.6 | . | . | . | .
CC(=O)C1=C(C)N(Cc2ccc(F)cc2)C(=S)NC1c1ccc(Br)cc1 (stereo unspecified) | -1.2 | -2.4 | . | -0.1 | -1.6 | . | . | . | .
N#Cc1ccccc1N1CCN(S(=O)(=O)c2ccc3c(c2)CCC(=O)N3)CC1 | -0.8 | 2.8 | . | 0.5 | -1.1 | . | . | . | .
COc1ccc(C(=O)NC(=O)Nc2cc(C)ccn2)cc1 | 7.7* | 8.5 | -1.2 | 6.6* | 0.6 | -1.0 | -4.1 | 0.6 | 2.9
N#CCSc1ccc2nc(-c3ccccc3)cn2n1 | 7.5* | 7.2 | 1.6 | 7.1* | 1.0* | 5.8* | 4.7* | 0.9 | 8.1*
CCCn1c(SCc2nc3ccccc3s2)n[nH]c1=O | 12.0* | 11.2* | 2.0 | 4.8* | 1.5* | 8.4* | 5.0* | 1.1 | 10.8*
COC(=O)[C@]12C[C@H](CC(=O)NCC3CCCCC3)C(=O)N(Cc3cccc4ccccc34)C1=C[C@H](COCc1ccccc1)O[C@@H]2C | -0.7 | 3.2 | . | 0.6 | -0.4 | . | . | . | .
COc1cccc(NC(=O)COC(=O)Cc2ccc(Cl)cc2)c1 | -0.2 | 0.2 | 0.7 | 0.7 | 0.0 | . | . | . | .
O=C(c1ccc(F)cc1Cl)N1CCC(Oc2cccnc2)CC1 | -2.7 | -1.5 | . | -1.2 | -2.3 | . | . | . | .
Cc1ccc(C(=O)Nc2nccs2)cc1 | 12.3* | 12.3* | 2.1 | 6.6* | 2.4* | 10.0* | 6.4* | 1.2 | 13.9*
O=C(N/N=C/c1ccccc1Cl)c1n[nH]c2c1CCCC2 | 6.6* | 16.5* | -0.7 | 5.1* | 0.7 | 1.1 | -2.4 | 0.7 | 3.9
CN(CCOC(=O)CCCc1ccccc1)C1CN(Cc2cn(Cc3ccccc3F)nn2)S(=O)(=O)C1 (stereo unspecified) | -1.6 | 1.1 | . | -0.7 | -1.2 | . | . | . | .
COc1ccc(NC(=O)Nc2cc(C)ccn2)cc1 | 7.3* | 19.0* | -2.0 | 5.0* | 0.6 | 16.9* | 8.2* | 2.1 | 8.9*
S=C(Nc1ccccc1)Nc1ccc(Br)cn1 | -2.5 | 0.9 | -1.4 | -0.5 | -1.1 | . | . | . | .
O=C(N=Nc1c(O)[nH]c2ccccc12)c1ccc(CN2CCOCC2)cc1 | -0.7 | 1.6 | 1.7 | 1.0 | -1.0 | . | . | . | .
